Where a name gives a salt, the structure may show the parent alone.
What was measured:
Conditions in all cases: incubation time: 27 h, anaerobic, 37 °C;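 for the amine columns active = adjusted P below 0.05 in both replicates with a change the same way and a mean fold change under 0.8 or over 1.25; inactive = the rest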
[1] = test system: Clostridium sporogenes DSM 1664; experiment: growth (OD595) fold change vs plate DMSO controls (fold change (ratio)); higher = more growth
Method in brief: (§1)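 The 96-well mGAM cultures had been kept anaerobic for 27 h at 37 °C before being shaken and read at 595 nm. Blank subtraction, compound background correction with 20 µM compound solutions in water, and a calibration factor of 5 turned the readings into OD. Growth is given as the fold change versus the median of plate DMSO controls. Fold changes above 1.5 were set to NA, and the values are means of 2 biological replicates.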

Escherichia coli IAI1 [2] = experiment: as above
Method in brief: as §1

[3] = test system: Klebsiella aerogenes DSM 30053; experiment: as above
Method in brief: as §1

[4] = test system: Ruminococcus gnavus DSM 108212; experiment: as above
Method in brief: as §1

[5] = test system: Klebsiella aerogenes DSM 30053; experiment: fold change of Histamine concentration vs plate DMSO controls (fold change (ratio)); higher = more amine produced, active = hit call of the paper (significant change in both replicates, either direction)
Method in brief: (§2)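 Extracts of whole anaerobic mGAM cultures were analysed for amines by LC–triple-quadrupole MS with dynamic MRM and external calibration curves, with drift corrected within batch. Four gut strains were grown at 37 °C for 27 h in 80 µL wells with compounds at 20 µM final, sweeteners at 50 µM final. Each value expresses fold change over plate DMSO controls. The average of 2 biological replicates is shown.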

[6] = test system: Clostridium sporogenes DSM 1664; experiment: fold change of Tryptamine concentration vs plate DMSO controls (fold change (ratio)); higher = more amine produced, active = hit call of the paper (significant change in both replicates, either direction)
Method in brief: as §2

[7] = test system: Ruminococcus gnavus DSM 108212; experiment: as above
Method in brief: as §2

Escherichia coli IAI1 [8] = experiment: fold change of Putrescine concentration vs plate DMSO controls (fold change (ratio)); higher = more amine produced, active = hit call of the paper (significant change in both replicates, either direction)
Method in brief: as §2

[9] = test system: Klebsiella aerogenes DSM 30053; experiment: as above
Method in brief: as §2

Escherichia coli IAI1 [10] = experiment: fold change of Cadaverine concentration vs plate DMSO controls (fold change (ratio)); higher = more amine produced, active = hit call of the paper (significant change in both replicates, either direction)
Method in brief: as §2

[11] = test system: Klebsiella aerogenes DSM 30053; experiment: as above
Method in brief: as §2

[12] = test system: Ruminococcus gnavus DSM 108212; experiment: fold change of 2-Phenylethylamine concentration vs plate DMSO controls (fold change (ratio)); higher = more amine produced, active = hit call of the paper (significant change in both replicates, either direction)
Method in brief: as §2

Row | SMILES | growth [1] | growth (Escherichia coli IAI1 [2]) | growth [3] | growth [4] | fold change of Histamine concentration [5] | fold change of Tryptamine concentration [6] | fold change of Tryptamine concentration [7] | fold change of Putrescine concentration (Escherichia coli IAI1 [8]) | fold change of Putrescine concentration [9] | fold change of Cadaverine concentration (Escherichia coli IAI1 [10]) | fold change of Cadaverine concentration [11] | fold change of 2-Phenylethylamine concentration [12]
1 | COc1cccc(CCc2ccccc2OCC(CN(C)C)OC(=O)CCC(=O)O)c1 (centres undefined) [Sarpogrelate hydrochloride] (20 µM) | 1.19 | 0.978 | 1.02 | 0.991 | 0.977 (inactive) | 0.989 (inactive) | 0.97 (inactive) | 1.02 (inactive) | 0.999 (inactive) | 1.03 (inactive) | 0.996 (inactive) | 0.961 (inactive)
2 | CC(C)(O)c1ccccc1CC[C@@H](SCC1(CC(=O)O)CC1)c1cccc(/C=C/c2ccc3ccc(Cl)cc3n2)c1 [Montelukast] (20 µM) | 0.909 | 1 | 1.02 | 0.923 | 1.07 (inactive) | 0.587 (active) | 0.851 (inactive) | 0.994 (inactive) | 1.05 (inactive) | 1.03 (inactive) | 1.01 (inactive) | 0.842 (inactive)
3 | CC(C)C(=O)OCC(=O)[C@@]12O[C@H](C3CCCCC3)O[C@@H]1C[C@H]1[C@@H]3CCC4=CC(=O)C=C[C@]4(C)[C@H]3[C@@H](O)C[C@@]12C [Ciclesonide] (20 µM) | 1.08 | 1.12 | 1.01 | 1.17 | 1.02 (inactive) | 0.953 (inactive) | 0.966 (inactive) | 1.11 (inactive) | 0.999 (inactive) | 0.979 (inactive) | 0.99 (inactive) | 0.956 (inactive)
4 | COc1cccc2c1C(=O)c1c(O)c3c(c(O)c1C2=O)C[C@@](O)(C(=O)CO)C[C@@H]3O[C@H]1C[C@H](N)[C@H](O)[C@H](C)O1 [Doxorubicin hydrochloride] (20 µM) | 0.843 | 1.02 | 1.03 | 1.25 | 1.04 (inactive) | 0.956 (inactive) | 0.963 (inactive) | 0.958 (inactive) | 0.982 (inactive) | 1.03 (inactive) | 1.02 (inactive) | 0.943 (inactive)
5 | Cc1c(C)c2c(c(C)c1O)CCC(C)(C(=O)O)O2 (centres undefined) [Trolox] (20 µM) | 0.897 | 0.987 | 0.962 | 0.896 | 1.13 (inactive) | 0.995 (inactive) | 1.02 (inactive) | 0.926 (inactive) | 1.04 (inactive) | 0.986 (inactive) | 0.984 (inactive) | 1.03 (inactive)
6 | Nc1ccn([C@H]2CC[C@@H](CO)O2)c(=O)n1 [Zalcitabine] (20 µM) | 1.05 | 1.04 | 0.995 | 0.997 | 1.03 (inactive) | 1.02 (inactive) | 1.04 (inactive) | 1.09 (inactive) | 0.978 (inactive) | 0.975 (inactive) | 0.997 (inactive) | 1.02 (inactive)
7 | NCCc1c[nH]cn1 [Histamine dihydrochloride] (20 µM) | 0.927 | 1.16 | 1.01 | 0.893 | 1.05 (inactive) | 1.05 (inactive) | 1.06 (inactive) | 1.16 (inactive) | 1.02 (inactive) | 0.952 (inactive) | 0.992 (inactive) | 1.05 (inactive)
8 | c1ccc2c(CC3=NCCN3)cccc2c1 [Naphazoline hydrochloride] (20 µM) | 0.845 | 0.633 | 0.644 | 0.57 | 1.01 (inactive) | 1.01 (inactive) | 1.01 (inactive) | 0.978 (inactive) | 1 (inactive) | 0.96 (inactive) | 1 (inactive) | 0.994 (inactive)
9 | CCN(CC)CCOC(=O)C(c1ccccc1)c1ccccc1 [Adiphenine hydrochloride] (20 µM) | 1.07 | 1.03 | 1.16 | 1 | 0.877 (inactive) | 1.05 (inactive) | 0.977 (inactive) | 1 (inactive) | 0.932 (inactive) | 1.01 (inactive) | 1.03 (inactive) | 0.968 (inactive)
10 | Cc1cccc(CN2CCN(C(c3ccccc3)c3ccc(Cl)cc3)CC2)c1 (centres undefined) [Meclozine dihydrochloride] (20 µM) | 0.897 | 0.963 | 1.01 | 0.705 | 0.964 (inactive) | 1.04 (inactive) | 0.826 (inactive) | 1 (inactive) | 0.989 (inactive) | 0.971 (inactive) | 1.01 (inactive) | 0.93 (inactive)
11 | CC(=O)N1CCN(c2ccc(OCC3COC(Cn4ccnc4)(c4ccc(Cl)cc4Cl)O3)cc2)CC1 (centres undefined) [Ketoconazole] (20 µM) | 1.17 | 0.988 | 1 | 0.945 | 0.927 (inactive) | 1.03 (inactive) | 0.984 (inactive) | 1.04 (inactive) | 0.979 (inactive) | 1.02 (inactive) | 0.994 (inactive) | 0.937 (inactive)
12 | CCCCOC(=O)c1ccc(O)cc1 [Butylparaben] (20 µM) | 1.09 | 0.963 | 0.965 | 1.01 | 1.01 (inactive) | 0.984 (inactive) | 0.964 (inactive) | 0.939 (inactive) | 0.968 (inactive) | 1.04 (inactive) | 0.984 (inactive) | 0.953 (inactive)
